# Screening data (PubChem BioAssay)
# An excerpt weighted towards active compounds, which were near 9.4% of everything screened.
# ELG1 repair inh: qHTS screen for small molecules that inhibit ELG1-dependent DNA repair in human embryonic kidney (HEK293T) cells expressing luciferase-tagged ELG1 | HEK293T ELG1-luciferase reporter, luminescence, 16 h; DNA damage induced by 5-fluorouridine | Potency, µM (doses to about 46.1 µM), actives largely listed as inhibitors | hit rate 2.3% among 330,000; note: nearly all actives have a fitted effect of over 55% in size
#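 Cells (2,000 per well) received 5-fluorouridine plus test compound or DMSO and were incubated 16 hr at 37 °C, 5% CO2. Luciferase activity was read by luminescence 30 min after ONE-Glo addition; signal suppression marked inhibition of damage-induced ELG1 function.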
# SMN2 splice enh: qHTS Assay for Enhancers of SMN2 Splice Variant Expression. HEK293 SMN2-luciferase splicing reporter, luminescence, 30-36 h. Potency, µM (top dose mostly 46.1 µM), most hits filed as activators. hit rate 2.8% among 210,000; note: nearly all actives have a fitted effect of over 55% in size
#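 HEK293 cells carry an SMN2 minigene-luciferase reporter in which exon 7 inclusion puts luciferase in frame. Cells were seeded at 2000 cells/well, attached for 10-12 hours, then exposed to compounds for 30-36 hours at 37C before ONE-Glo luminescence.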
# NPC1 promoter act: qHTS Assay for NPC1 Promoter Activators | Huh7 NPC1 promoter luciferase reporter, 24 h | Potency, µM (series often up to 9.22 µM), actives largely listed as activators | hit rate 2.4% among 320,000 | AID 485313, 2010; note: nearly all actives have a fitted effect of over 60% in size
#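 Huh7 cells stably carrying NPC1 promoter–luciferase, plated in Opti-MEM with 10% FBS for 2 h, were exposed to compound in DMSO for 24 h at 37 °C; luciferase reagent was added for 10 min and luminescence read.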
# FLuc modulator: qHTS profiling assay for firefly luciferase inhibitor/activator using purifed enzyme and Km concentrations of substrates (counterscreen for miR-21 project) | hit rate 6.9% among 360,000 | purified FLuc, Km substrates, luminescence inhibition | AID 588342, 2011 | Potency, µM (highest dose often 57.5 µM), most hits filed as inhibitors | Luciferin 4-monooxygenase (Photinus pyralis), P08659; note: nearly all actives have a fitted effect of over 55% in size
# Target sequence (P08659 whole entry, looked up): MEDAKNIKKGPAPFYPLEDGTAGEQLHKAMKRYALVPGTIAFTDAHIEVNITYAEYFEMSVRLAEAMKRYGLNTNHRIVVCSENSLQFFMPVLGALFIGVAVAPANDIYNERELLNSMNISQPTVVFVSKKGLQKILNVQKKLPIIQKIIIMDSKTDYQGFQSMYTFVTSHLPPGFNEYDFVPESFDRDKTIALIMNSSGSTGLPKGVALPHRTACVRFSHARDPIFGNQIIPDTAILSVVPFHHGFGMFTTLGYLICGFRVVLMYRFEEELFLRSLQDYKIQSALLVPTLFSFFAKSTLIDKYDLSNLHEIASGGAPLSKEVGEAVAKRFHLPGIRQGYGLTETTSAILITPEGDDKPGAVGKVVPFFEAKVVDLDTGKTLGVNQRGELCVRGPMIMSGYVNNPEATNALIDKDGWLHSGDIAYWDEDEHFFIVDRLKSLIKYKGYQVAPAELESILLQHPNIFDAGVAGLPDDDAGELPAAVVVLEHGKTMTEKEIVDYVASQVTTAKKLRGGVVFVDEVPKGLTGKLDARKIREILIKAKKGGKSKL
#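 Biochemical qHTS of compounds, final roughly 60 µM downward over six points, against 10 nM purified firefly luciferase using Km concentrations of substrates (10 uM D-luciferin, 10 uM ATP) in Tris acetate pH 7.5 buffer; luminescence output.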
# ELG1 genotox: qHTS screen for small molecules that induce genotoxicity in human embryonic kidney (HEK293T) cells expressing luciferase-tagged ELG1; Potency, µM (titrated, usually from 46 µM), actives largely listed as activators; hit rate 1.3% among 330,000; AID 504466, 2011; HEK293T ELG1-luciferase reporter, luminescence, 16 h; note: nearly all actives have a fitted effect of over 60% in size
#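 Luminescence read-out: rising ELG1-luciferase signal, reflecting elevated ELG1 protein under genetic stress, flags genotoxic compounds. Cells were treated for 16 hr at 37 °C before ONE-Glo detection.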
# Rab9 prom act: qHTS Assay for Rab9 Promoter Activators; Huh7 Rab9 promoter-luciferase reporter, luminescence, 24 h; Potency, µM (series often up to 9.22 µM), most hits filed as activators; hit rate 2.8% among 320,000; AID 485297, 2010; note: nearly all actives have a fitted effect of over 60% in size
#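 Measured in stably transfected Huh7 cells bearing a Rab9 promoter–luciferase construct: 24 h compound treatment at 37 °C, followed by luminescence detection.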
# Numbers stand for hits; 0 = inactive; ? = inconclusive; - = not tested or not shown; [ ] = remark or other dose. Calls come from the whole dose curve; as a rule, active = well fitted curve in the direction sought with a large enough effect; inconclusive = small, poorly fitted or top-dose-only effect, or another doubt; inactive = no such curve, though single readings can be large; an effect the other way counts as inactive or inconclusive.
SMILES,ELG1 repair inh,SMN2 splice enh,NPC1 promoter act,FLuc modulator,ELG1 genotox,Rab9 prom act
CCOC(=O)c1c(S(=O)(=O)N2CCC(C(=O)N3CCN(c4ccc(F)cc4)CC3)CC2)c(C)n(C)c1C,-,-,-,0,-,-
Cc1ccc(NC(=S)C2=C(O)c3ccccc3N(C)S2(=O)=O)cc1,0,0,0,19µM,0,0
COc1ccc(NS(=O)(=O)c2ccc(NC(=O)c3ccc(CN4CCOCC4)cc3)cc2)cc1,0,-,0,0,0,0
Cc1ccc(-c2nc(NC(=O)CSc3ncn[nH]3)ns2)cc1,0,-,0,16.9µM,0,0
O=C(Nc1nc2ccc(Cl)cc2s1)c1ccc(Br)o1,?,11µM,3.5µM,2.4µM,?,1.1µM
O=C(COC(=O)c1cccc(F)c1)Nc1ccc2c(c1)OCCO2,?,-,0,1.9µM,0,0
CC(C)C[C@@H]1NC(=O)[C@H](Cc2ccc(O)cc2)NC(=O)[C@H](CCC(N)=O)NC(=O)c2cc([N+](=O)[O-])cc(I)c2NCC[C@@H](C(N)=O)NC1=O,0,17.8µM,0,0,0,0
CNc1ccccc(C(=O)/C=C/c2ccccc2OC)c1=O,23µM,0,0,21µM,0,0
CCOC(=O)C1=C(C)N(c2ccc(OC)cc2)C(=O)/C1=C\c1cccs1,20.6µM,0,0,0,0,0
COc1ccc2nc(N/C(N)=N/C(=S)Nc3cccc(C)c3)nc(C)c2c1,?,0,0,?,0,0
O=C(Nc1ccc(NC(=O)c2cccs2)c(Cl)c1)c1cccs1,?,-,?,17µM,?,?
O=C(O)c1cccc(NC(=O)c2ccc3c(c2)C(=O)N(Cc2ccco2)C3=O)c1,0,-,0,0.95µM,0,0
Cc1cc2oc(=O)c(CC(=O)O)c(C)c2c2occ(C(C)(C)C)c12,?,-,?,21.3µM,0,0
CN(C)S(=O)(=O)c1cccc(-c2cn3ccccc3n2)c1,?,0,0,0,0,0
CCC(Sc1nc2cc(OC)c(OC)cc2c(=O)n1Cc1ccc(Cl)cc1)C(=O)NCCOC (configuration not stated),-,-,-,0,-,-
CC1=CC(C)C2(COC(c3ccc[n+](C)c3)OC2)C(C)C1 (configuration not stated),6.5µM,-,0,0,0,0
Cc1ccc2nc(-c3ccc(NC(=O)CCN4C(=O)c5ccccc5C4=O)cc3)sc2c1,?,0.316µM,0.398µM,1.51µM,1.03µM,0.251µM
CCOC(=O)N1CCN(C(=O)c2cc(COc3cccc(C(F)(F)F)c3)on2)CC1,?,-,3.16µM,15.1µM,?,2.82µM
Cc1cc(C)c2nc(NC(=O)c3ccc4c(=O)n5c(nc4c3)CCCCC5)sc2c1,10µM,0,0,0,0,0
O=C(O)c1cc(NC(=O)C2CCCO2)cc(C(=O)O)c1 (configuration not stated),0,-,0,0,0,0
COc1c(C)cc(C(=O)C2CCCN(C(=O)CCc3scnc3C)C2)cc1C (configuration not stated),12µM,-,0,0,0,0
CCC(=O)Nc1ccc(NC(=O)C23CC4CC(CC(C4)C2)C3)cn1,?,?,0,0,?,0
CCc1ccc(C2c3c(oc4ccc(F)cc4c3=O)C(=O)N2CCc2ccc(OC)cc2)cc1 (configuration not stated),-,0,-,0,-,-
Cc1ccc(CSc2nnc(SCC(=O)N/N=C/c3c[nH]c4ccccc34)s2)cc1,?,0,0,?,?,0
CCC(=O)Nc1ccc(-c2csc(C)n2)cc1,?,?,?,23.9µM,?,?
SMILES,ELG1 repair inh,SMN2 splice enh,NPC1 promoter act,FLuc modulator,ELG1 genotox,Rab9 prom act
Clc1cncc(Cl)c1N/N=C/c1ccncc1,?,0,0,?,0,0
N#CC1=C(N)NC(SCc2ccc(Br)cc2)=C(C#N)C12CCCCC2,?,0,0,?,0,0
CC1=Nc2ccccc2/C1=C\c1nc(-c2ccccc2)oc1O,0,0,0,17µM,0,0
CCOCCn1c(CN(Cc2ccccc2)Cc2ccccc2)nc2c1c(=O)n(C)c(=O)n2C,18.4µM,0,0,0,0,0
CCc1ccc2ncc3c(-c4ccc(F)cc4)nn(CC(=O)NC4CCCCC4)c3c2c1,-,-,-,0,-,-
COC(=O)C(Cc1c[nH]c2ccccc12)NC(=O)c1cccs1 (configuration not stated),0,-,0,?,0,0
COc1cc(C(=O)Nc2cccc(OCc3cc(=O)n4c(C)csc4n3)c2)cc(OC)c1OC,-,0,-,?,-,-
CCOC(=O)c1cc(-c2ccc(OC)cc2)n(CCC(=O)Nc2ccc(OC)cc2OC)c1C,-,-,-,0,-,-
COc1ccc(CN(C)C(=O)c2ccc(OCC(=O)Nc3cccc(C(F)(F)F)c3)c(OC)c2)c(OC)c1,?,-,0,0,?,0
CC(=O)N1CCN(Cc2nc3cc(NC(=O)c4cccc(Br)c4)ccc3n2C)CC1,8.2µM,-,0,0,0,?
Cc1ccc(NC(=O)Cn2c(=O)n(CCCCC(=O)NCc3ccccc3Cl)c(=O)c3ccccc32)cc1C,-,0,-,0,-,-
O=C(c1cccc2ccccc12)C1CCCN(C(=O)c2ccc(N3CCOCC3)cc2)C1 (configuration not stated),16µM,-,0,?,0,0
CCN(Cc1ccccc1)C(=O)Nc1ccc2c(c1)N(C)C(=O)c1ccccc1S2,-,-,-,0,-,-
Cn1c(NC(=O)c2ccccc2NC(=O)C(C)(C)C)nc2ccccc21,?,0,0,26.9µM,0,0
CC(=O)c1c(C)[nH]c(C(=O)Nc2cccc(S(=O)(=O)N(C)C)c2)c1C,?,11µM,0,0,?,?
O=C(Nc1ccc(NC(=O)c2cccs2)cc1Cl)c1ccco1,?,-,?,0,?,?
CCOC(=O)c1c(-c2ccc(C)o2)csc1NC(=S)NC(=O)c1cccs1,16µM,0,0,?,0,0
COc1ccc(OC)c(NC(=O)Cn2cc(C(=O)c3cccs3)c3ccccc32)c1,-,0,-,0,-,-
Cc1nc2ccc(NC(=O)c3cccc(C(F)(F)F)c3)cc2o1,0,0,0,0,?,0
Cc1nc(SCCC(=O)O)c2cc(-c3ccccc3)sc2n1,?,-,0,0.67µM,0,0
O=C(O)CCCCCn1c(SCc2cc(=O)n3cc(Cl)ccc3n2)nc2ccsc2c1=O,0,0,0,0,0,0
CCOc1ccc(NC(=O)c2ccc(NS(=O)(=O)c3cccs3)cc2)cc1,0,-,0,12µM,0,0
CCOc1cc(-c2nc(-c3ccc(-c4ccc(C)cc4)nc3OC)no2)cc(OCC)c1OCC,-,0,-,0,-,-
Cn1c(=O)c2c(nc(N/N=C/c3ccncc3)n2Cc2ccccc2)n(C)c1=O,0,-,0,0,0,0
